A short description of experiment [1]: qHTS profiling for inhibitors of Plasmodium falciparum (3D7) proliferation (AID 743322).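 Further: infected erythrocytes exposed to compound for 72 h before lysis; 100% = DMSO vehicle wells and 0% = 0.29 µM artemisinin.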 The conditions noted are these: P. falciparum 3D7 proliferation; at 28.7 µM (top of the series). The gist of the method:
(§1)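 Erythrocytes infected with P. falciparum (0.3% parasitemia, 2.5% hematocrit) incubated with compounds 72 h at 37 C, 5% CO2. Lysis with saponin/Triton buffer containing SYBR Green I, overnight at room temperature in the dark; DNA fluorescence (485/535 nm) normalised to 0.29 uM artemisinin and DMSO.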
A general note: Quantitative high-throughput screening tests each substance at several concentrations.

A short description of experiment [2]: qHTS profiling for inhibitors of Plasmodium falciparum (DD2) proliferation (AID 743323). The following applies: lower = more inhibition; at 28.7 µM (top of the series). The gist of the method:
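Parasite DNA quantified by SYBR Green fluorescence (ex 485, em 535 nm) after saponin/Triton lysis and overnight dark incubation. Cultures: 0.3% parasitemia, 2.5% hematocrit, 72 h, 37 C; data scaled between DMSO and 0.29 uM artemisinin.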

Experiment [3] in a line: qHTS profiling for inhibitors of Plasmodium falciparum (HB3) proliferation (AID 743324; active means well fitted curve in the direction sought with a large enough effect; an effect the other way counts as inactive or inconclusive;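 further: 100% = DMSO vehicle wells and 0% = artemisinin-treated control wells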). The following applies: Plasmodium falciparum HB3 blood-stage proliferation; at 28.7 µM (top of the series). The gist of the method:
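P. falciparum HB3 grown in erythrocytes (0.3% parasitemia, 2.5% hematocrit final) with compound for 72 h at 37 C, 5% CO2. Parasite DNA detected by SYBR Green after saponin/triton lysis overnight; normalized to 0.29 uM artemisinin and DMSO.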

The nature of experiment [4]: qHTS profiling of the MIPE4 collection as inhibitors of Plasmodium falciparum (3D7) proliferation (AID 743344).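 Further: scaled between DMSO vehicle wells and 0.29 µM artemisinin as full inhibition.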 The conditions noted are these: P. falciparum 3D7 in erythrocytes, SYBR Green DNA fluorescence, 72 h; at 28.5 µM (top of the series). The gist of the method:
as §1

Experiment [5] can be described thus: qHTS profiling of the MIPE4 collection as inhibitors of Plasmodium falciparum (DD2) proliferation (AID 743345). The conditions noted are these: P. falciparum Dd2 in erythrocytes, SYBR Green DNA, 72 h; at 28.5 µM (top of the series). The gist of the method: as §1
Experiment [6] in a line: qHTS profiling of the MIPE4 collection as inhibitors of Plasmodium falciparum (DD2) proliferation (Rep 2) (AID 743346). The conditions noted are these: P. falciparum Dd2 in erythrocytes, SYBR Green DNA, 72 h; at 28.5 µM (top of the series). The gist of the method: as §1
Experiment [7] is described as follows: qHTS profiling of the MIPE4 collection as inhibitors of Plasmodium falciparum (HB3) proliferation (AID 743347).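 Further: plate controls were DMSO vehicle wells for no effect and artemisinin wells for full effect.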 The conditions noted are these: P. falciparum HB3 in erythrocytes, SYBR Green DNA, 72 h; at 28.5 µM (top of the series). The gist of the method: as §1
Experiment [8] addresses Cytochrome P450 2C9 (Homo sapiens) (UniProt P11712). The experiment can be described thus: qHTS Assay for Inhibitors and Substrates of Cytochrome P450 2C9 (AID 883; active means well fitted curve in the direction sought with a large enough effect; an effect the other way counts as inactive or inconclusive; further: potency means the concentration at half of the fitted maximal effect; nearly all actives have a fitted effect of over 60% in size). In outline: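 Turnover of Luciferin-H (100uM, KM) by 10nM human CYP2C9 was measured over 60 min at 37C with NADPH regeneration; inhibitors and some substrates reduce luminescence. Data normalized to sulphaphenazole 57uM.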

Experiment [9] addresses Cytochrome P450 3A4 (Homo sapiens) (UniProt P08684). In words: qHTS Assay for Inhibitors and Substrates of Cytochrome P450 3A4 (AID 884; active means well fitted curve in the direction sought with a large enough effect; an effect the other way counts as inactive or inconclusive; further: potency means the concentration at half of the fitted maximal effect; nearly all actives have a fitted effect of over 50% in size). In outline: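 20 nM human CYP3A4 with 25 uM Luciferin-PPXE (at KM) in 200 mM KPO4, preincubated 10 min with compound; NADPH regeneration started a 60 min RT reaction. Luciferin detected by luminescence, normalized to 57 uM ketoconazole as full inhibition.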

For experiment [10] the target is unchanged. The experiment can be described thus: qHTS Assay for Activators of Cytochrome P450 3A4 (AID 885; active means well fitted curve in the direction sought with a large enough effect; an effect the other way counts as inactive or inconclusive; further: nearly all actives have a fitted effect of over 65% in size). In outline:
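Signal was normalized against complete inhibition by 57 uM ketoconazole. The reaction used 20nM CYP3A4 with 25uM Luciferin-PPXE, 10-min compound preincubation and a 60-min NADPH-supported step at RT.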

Experiment [11] concerns the target Cytochrome P450 2D6 (Homo sapiens) (UniProt P10635). In words: qHTS Assay for Inhibitors and Substrates of Cytochrome P450 2D6 (AID 891; active means well fitted curve in the direction sought with a large enough effect; an effect the other way counts as inactive or inconclusive; further: potency means the concentration at half of the fitted maximal effect; nearly all actives have a fitted effect of over 60% in size). The gist of the method:
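Human CYP2D6 (5 nM) with 30 uM Luciferin-ME EGE (at Km) in 100 mM KPO4, compound preincubated 10 min, then NADPH regeneration system for 60 min at room temperature. Luciferin read by luminescence; normalized to 1.43 uM quinidine.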

Structures are written as SMILES. Where “and” joins values, the source holds several entries; their conditions need not be identical. Equal values may be shown once. Inconclusive results are not listed. Calls of active or inactive are those of the source. Unless noted, how the calls were made is not given here.

Sequence of Cytochrome P450 3A4 (Homo sapiens) (P08684 whole entry, looked up): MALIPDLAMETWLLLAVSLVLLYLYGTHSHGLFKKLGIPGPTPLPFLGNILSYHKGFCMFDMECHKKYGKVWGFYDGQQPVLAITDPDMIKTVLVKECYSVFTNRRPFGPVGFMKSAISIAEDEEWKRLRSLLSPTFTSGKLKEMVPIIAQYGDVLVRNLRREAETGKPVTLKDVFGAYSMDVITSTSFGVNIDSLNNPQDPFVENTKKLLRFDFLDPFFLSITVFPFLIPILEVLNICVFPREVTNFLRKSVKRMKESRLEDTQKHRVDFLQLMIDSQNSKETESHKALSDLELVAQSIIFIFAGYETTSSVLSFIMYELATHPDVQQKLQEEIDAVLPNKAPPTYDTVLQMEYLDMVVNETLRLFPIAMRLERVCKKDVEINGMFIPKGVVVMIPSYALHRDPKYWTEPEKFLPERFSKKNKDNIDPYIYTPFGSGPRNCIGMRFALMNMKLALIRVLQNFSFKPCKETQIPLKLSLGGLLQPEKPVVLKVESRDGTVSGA
Sequence of Cytochrome P450 2D6 (Homo sapiens) (P10635 whole entry, looked up): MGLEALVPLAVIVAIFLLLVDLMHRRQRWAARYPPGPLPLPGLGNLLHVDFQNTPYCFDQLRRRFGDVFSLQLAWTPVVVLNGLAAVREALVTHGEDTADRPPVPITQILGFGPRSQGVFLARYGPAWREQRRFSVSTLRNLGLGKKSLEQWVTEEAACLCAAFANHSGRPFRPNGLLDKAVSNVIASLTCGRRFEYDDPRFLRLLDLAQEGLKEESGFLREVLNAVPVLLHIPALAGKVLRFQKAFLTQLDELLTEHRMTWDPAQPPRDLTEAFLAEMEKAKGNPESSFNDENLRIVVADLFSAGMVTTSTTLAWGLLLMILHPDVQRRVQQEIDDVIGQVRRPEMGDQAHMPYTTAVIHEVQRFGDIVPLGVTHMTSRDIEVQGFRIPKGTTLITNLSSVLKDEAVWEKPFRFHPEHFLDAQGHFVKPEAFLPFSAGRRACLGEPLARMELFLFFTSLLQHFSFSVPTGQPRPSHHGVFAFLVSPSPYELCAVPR
Sequence of Cytochrome P450 2C9 (Homo sapiens) (P11712 whole entry, looked up): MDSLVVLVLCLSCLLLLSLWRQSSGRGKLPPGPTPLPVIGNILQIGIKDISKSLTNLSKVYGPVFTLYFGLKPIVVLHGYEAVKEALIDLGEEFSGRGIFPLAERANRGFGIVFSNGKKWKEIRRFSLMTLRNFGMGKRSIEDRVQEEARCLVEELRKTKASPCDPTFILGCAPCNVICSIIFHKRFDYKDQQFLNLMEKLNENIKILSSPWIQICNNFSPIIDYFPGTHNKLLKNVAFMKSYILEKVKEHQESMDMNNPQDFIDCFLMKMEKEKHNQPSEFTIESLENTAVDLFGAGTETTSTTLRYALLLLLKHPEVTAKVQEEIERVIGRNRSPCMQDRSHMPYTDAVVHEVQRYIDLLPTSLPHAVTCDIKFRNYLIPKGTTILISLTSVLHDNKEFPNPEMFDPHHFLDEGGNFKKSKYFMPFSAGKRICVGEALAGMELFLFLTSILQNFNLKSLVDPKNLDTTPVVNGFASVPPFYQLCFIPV

In the case of `O=C([C@H](Cc1ccc(O[S+](=O)([O-])c2cccnc2)cc1)N[S+](=O)([O-])c1ccccn1)N1CCN(c2ccccc2)CC1`, in experiment [1], the remaining parasite growth % (stronger effect = lower value) worked out at 6.76%. The activity, percent of control in experiment [2] was 12.3%. For the same molecule, the remaining proliferation (% of control), lower = more inhibition in [3] was 2.47%.
Regarding `CC(=O)NCC1CN(c2ccc(N3CCOCC3)c(F)c2)C(=O)O1` (stereo unspecified), the parasite growth, % of DMSO control in experiment [4] is 91.2%. Moreover, the parasite growth remaining, % of DMSO control (lower = more inhibition) in experiment [5] was 94.2%. In addition, in experiment [6], the parasite growth, % of control (lower = inhibition) was 75.9%. The growth, % of control in experiment [7] stood at 99%.
Consider `C[C@@H]1Cc2c([nH]c3cc(Cl)c(F)cc23)[C@]2(N1)C(=O)Nc1ccc(Cl)cc12`, for which the remaining parasite growth % (stronger effect = lower value) in [1] is -0.966%. The activity, percent of control in [2] was 0.0887%. Moreover, the remaining proliferation (% of control), lower = more inhibition in experiment [3] is -0.181%.
Take `O=CN(O)CCCP(=O)(O)O`: the remaining parasite growth % (stronger effect = lower value) in experiment [1] came to 11.2%. Moreover, the activity, percent of control in [2] turned out to be 11.8%. For the same molecule, the remaining proliferation (% of control), lower = more inhibition in experiment [3] stood at 14.2%. The same molecule gave a parasite growth, % of DMSO control in [4] of 14.4%. In addition, in experiment [5], the parasite growth remaining, % of DMSO control (lower = more inhibition) was found to be 19.9%. In addition, in experiment [6], the parasite growth, % of control (lower = inhibition) amounted to 17.4%. The growth, % of control in experiment [7] was found to be 9.42%.
For `C[C@H]1C[C@H]2C3CCC4=CC(=O)C=C[C@@]4(C)[C@@]3(Cl)[C@@H](O)CC2(C)[C@@]1(OC(=O)c1ccco1)C(=O)CCl` (stereo partly specified), the parasite growth, % of DMSO control in experiment [4] is 5.13%. In addition, the parasite growth remaining, % of DMSO control (lower = more inhibition) in experiment [5] came out at 6.79%. In addition, the parasite growth, % of control (lower = inhibition) in experiment [6] turned out to be 16.7%. In experiment [7], this molecule yielded a growth, % of control of 5.44%.
For `CC(C)(C)OC(=O)N[C@@H](Cc1ccc(O[S+](=O)([O-])c2cccc3cnccc23)cc1)C(=O)Nc1ccc(-c2ccccc2)cc1` the same measures were 5.81%, 8.82%, 13.9% and 4.11%.
Take `O=C([C@H](Cc1ccc(OS(=O)(=O)c2ccccn2)cc1)NS(=O)(=O)c1ccccn1)N1CCN(c2ccccc2)CC1`: the remaining parasite growth % (stronger effect = lower value) in experiment [1] was 49.4%. In addition, the activity, percent of control in experiment [2] is 24.7%. Besides, in [3], the remaining proliferation (% of control), lower = more inhibition is 18.6%.
With `CC(C)(C)OC(=O)N[C@@H](Cc1ccc(O[S+](=O)([O-])c2cccc3cccnc23)cc1)C(=O)N1CCN(c2ccccc2)CC1`, the remaining parasite growth % (stronger effect = lower value) in experiment [1] is -0.907%. In addition, the activity, percent of control in experiment [2] was -0.148%. Also, in experiment [3], the remaining proliferation (% of control), lower = more inhibition is -0.0202%.
`CC1(C)O[C@@H]2[C@H]3OC(C)(C)O[C@]3(COS(N)(=O)=O)OC[C@H]2O1` gave a parasite growth, % of DMSO control in experiment [4] of 103%. Besides, the parasite growth remaining, % of DMSO control (lower = more inhibition) in [5] came to 93.9%. For the same molecule, the parasite growth, % of control (lower = inhibition) in [6] was 101%. The molecule further yielded a growth, % of control in experiment [7] of 59.9%.
For the molecule `CC(C)(C)OC(=O)N[C@@H](Cc1ccc(O[S+](=O)([O-])c2ccccn2)cc1)C(=O)N1CCN(c2ccccc2)CC1`, the remaining parasite growth % (stronger effect = lower value) in [1] amounted to 5.22%. Also, in [2], the activity, percent of control was determined as 11.4%. Also, the remaining proliferation (% of control), lower = more inhibition in experiment [3] came out at 2.38%.
The molecule `CN[C@@H]1[C@@H](O[C@H]2[C@H](O[C@H]3[C@H](O)[C@@H](O)[C@H](N=C(N)N)[C@@H](O)[C@H]3N=C(N)N)O[C@@H](C)[C@]2(O)C=O)O[C@@H](CO)[C@H](O)[C@H]1O` came in with a parasite growth, % of DMSO control in experiment [4] of 93.9%. Besides, the parasite growth remaining, % of DMSO control (lower = more inhibition) in [5] amounted to 105%. Moreover, the parasite growth, % of control (lower = inhibition) in [6] is 118%. The same molecule yielded a growth, % of control in experiment [7] of 86.4%.
Consider `Cc1cc2c(nc1C)CCCN2C[C@H](O)CN1CCCc2nc(-c3ccc(Br)cc3)ccc21`, for which the Potency was 2.51 µM (active) in experiment [8], 3.98 µM (active) in experiment [9] and 3.16 µM (active) in experiment [11]. Moreover, the activity change, positive = activation in experiment [10] was -65% [at 11.4 µM] (inactive) and -47.8% [at 11.4 µM] (inactive).

These data come from PubChem BioAssay (NCATS).
